Data on 5 compounds can be found in PubChem BioAssay.

Values joined by “and” are separate entries in the source; they are usually repeats but may differ in a detail not shown here. Identical values can stand only once. Results filed as inconclusive are left out. Active and inactive are the calls of the source. Unless noted, no stated cut-off is given here; in the data, active means nuclear beta-catenin stimulation mostly above about 4.2% (no sharp cut-off); inactive means mostly below about 10%.

Experiment [1] can be described thus: Wnt pathway potentiators raising nuclear beta-catenin – imaging, WNT3A-conditioned medium, mouse C2C12, NPC library, primary screen (AID 1117326). To be noted: stronger effect = higher value.
A short description of experiment [2]: stimulators of insulin release from INS-1E, primary screen, cell-based, 5 mM glucose, NPC library (AID 1117329;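 active means compound raises insulin release from rat beta cells at 5 mM glucose, no numeric limit stated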). The note with it: rat INS-1E insulin secretion, at 10 µM, stronger effect = higher value.
Experiment [3] can be described thus: growth inhibition of GSK3B-pretreated HCT116 cells – cell-based, CellTiter-Glo, 0.2 to 20 µM (AID 1117336;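 active means compounds lowering colon cancer cell viability after pretreatment blocking the GSK3B kinase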). The note with it: HCT116 viability after GSK3B inhibitor, at 20 µM, stronger effect = higher value. In general terms: Cellular ATP, detected with luciferase, serves as a proxy for viable cell number.
Experiment [4] is described as follows: inhibition of endothelial tube formation, primary screen, imaging, VEGF stimulated, CD31 staining, tube area, NPC library (AID 1117340;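 active means compound that reduces growth-factor-driven endothelial tube area in a mixed cell culture, no cutoff stated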). To be noted: VEGF-stimulated ADSC/ECFC co-culture, at 10 µM, stronger effect = higher value.
The nature of experiment [5]: GLP1 release stimulators, primary, NCI-H716, NPC library (AID 1117341;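 active means compound raises GLP1 secretion from the human gut endocrine cells, with no numeric limit stated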). The note with it: NCI-H716 cells, at 10 µM, stronger effect = higher value.
A short description of experiment [6]: HCT116 colon cancer cell growth inhibition, primary screen, CellTiter-Glo luminescence, NPC library (AID 1117342;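 active means compounds that lower survival of HCT116 colon cancer cells in the luminescence readout, no numeric limit stated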). The note with it: at 20 µM (top of the series).
Experiment [7] can be described thus: reduced SW480 viability measured with CellTiter-Glo, NPC library, primary (AID 1117343;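 active means compounds that lower viability of the colon cancer cells in the luminescence readout, with no numeric limit stated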). The note with it: CellTiter-Glo luminescence; at 20 µM (top of the series) unless noted.
A short description of experiment [8]: NPC library primary testing for decreased DLD-1 cell viability via CellTiter-Glo (AID 1117346;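 active means compounds that lower survival of DLD-1 colon cancer cells in the luminescence readout, no cutoff given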). The note with it: DLD-1 viability, CellTiter-Glo luminescence; at 20 µM (top of the series).
A short description of experiment [9]: viability loss with induced miR-34 in A549 – imaging, A549 dox-inducible miR-34, nuclei and caspase counts, primary screen (AID 1347080;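 active means compounds whose cell count with miR-34 switched on is under 0.7 times the count with it off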). To be noted: A549 miR-34 inducible, Hoechst nuclei count, 48 h.
In experiment [10] the target is NAD(+) hydrolase SARM1 (Homo sapiens) (UniProt Q6SZW1). Briefly: blocking NAD cleavage by SARM1 SAM-TIR – cell lysate, NAD-Glo luminescence (AID 1508614;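 active means compound whose remaining NAD level is above about 45 nM, limit read from the data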). To be noted: SAM-TIR HEK293T lysate NADase, at 1 µM, stronger effect = higher value.
Chain of NAD(+) hydrolase SARM1 (Homo sapiens) (Q6SZW1 whole entry, looked up): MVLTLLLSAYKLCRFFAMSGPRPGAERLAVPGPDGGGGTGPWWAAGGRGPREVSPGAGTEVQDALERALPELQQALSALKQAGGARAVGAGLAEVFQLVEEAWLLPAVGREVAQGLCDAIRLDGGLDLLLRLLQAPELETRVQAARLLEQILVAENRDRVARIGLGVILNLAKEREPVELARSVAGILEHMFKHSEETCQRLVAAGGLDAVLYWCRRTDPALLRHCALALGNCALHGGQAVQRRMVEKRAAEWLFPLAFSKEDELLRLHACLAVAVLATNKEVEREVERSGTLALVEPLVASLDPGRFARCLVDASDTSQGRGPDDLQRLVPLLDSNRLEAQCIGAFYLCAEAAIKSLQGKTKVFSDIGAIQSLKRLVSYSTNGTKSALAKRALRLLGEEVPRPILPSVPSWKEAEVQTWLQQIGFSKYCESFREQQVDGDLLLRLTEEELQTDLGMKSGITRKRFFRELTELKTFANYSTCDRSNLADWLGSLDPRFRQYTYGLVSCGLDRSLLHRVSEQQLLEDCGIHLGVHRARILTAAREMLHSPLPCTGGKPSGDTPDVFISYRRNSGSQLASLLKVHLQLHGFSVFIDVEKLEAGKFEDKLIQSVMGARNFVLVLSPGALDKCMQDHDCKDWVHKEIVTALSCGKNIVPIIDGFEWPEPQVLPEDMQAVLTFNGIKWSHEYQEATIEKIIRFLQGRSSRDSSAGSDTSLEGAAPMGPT
Experiment [11] can be described thus: compounds altering viability of human ES cells (AID 493140; call rule not given here;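 further: cells exposed to compounds for four days before counting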). To be noted: human embryonic stem cell survival screen; stronger effect = higher value.
Experiment [12] can be described thus: P. berghei load reduction in hepatocytes – cell-based, HepG2, luciferase luminescence, HepG2 viability, primary screen (AID 624349; in the data active means parasite load remaining mostly below about 12%, no sharp cut-off; inactive means mostly above about 10%;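 further: 100% = mean of DMSO negative control wells on the same plate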). To be noted: P. berghei liver stage in HepG2, luciferase luminescence, concentration not given here; parasite load remaining: stronger effect = lower value; viability: measured here: HepG2 viability without parasites.
Experiment [13] can be described thus: MELAS cybrid and Rieske KO viability enhancers – cell-based, MELAS cybrids, Rieske KO mouse fibroblasts, CellTiter-Glo, primary screen (AID 1508586;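 active means mean z-score across replicates of 1.96 or higher in either the MELAS or the Rieske mutant cell line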;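 further: z relative to plate mean and SD of compound and empty wells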). To be noted: low glucose.
Experiment [14] has as its target ATP-dependent translocase ABCB1 (Homo sapiens) (UniProt P08183). Nature of the experiment: P-glycoprotein substrate transport blockade – cell-based (AID 377; in the data active means fluorescence slope change above about 50%). To be noted: MDR1-expressing cells, fluorescent substrate accumulation slope; stronger effect = higher value; concentration not given here.
Where [15] appears, read: stronger effect = lower value, cell number ratio, induced over uninduced.
The mark [16] stands for this setting: measured here: relative caspase fold change +Dox/-Dox.
[17] abbreviates: measured here: total cells with miR-34 induction, stronger effect = lower value.
The mark [18] stands for this setting: measured here: total cells without miR-34 induction.
The mark [19] stands for this setting: MELAS cybrid survival, CellTiter-Glo 48 h, stronger effect = higher value.
Setting [20] is: Rieske KO mouse fibroblast survival, CellTiter-Glo 72 h.

Broadly, the viability is a per cent measure of how many cells are alive, often set against a control.

Chain of ATP-dependent translocase ABCB1 (Homo sapiens) (P08183 whole entry, looked up): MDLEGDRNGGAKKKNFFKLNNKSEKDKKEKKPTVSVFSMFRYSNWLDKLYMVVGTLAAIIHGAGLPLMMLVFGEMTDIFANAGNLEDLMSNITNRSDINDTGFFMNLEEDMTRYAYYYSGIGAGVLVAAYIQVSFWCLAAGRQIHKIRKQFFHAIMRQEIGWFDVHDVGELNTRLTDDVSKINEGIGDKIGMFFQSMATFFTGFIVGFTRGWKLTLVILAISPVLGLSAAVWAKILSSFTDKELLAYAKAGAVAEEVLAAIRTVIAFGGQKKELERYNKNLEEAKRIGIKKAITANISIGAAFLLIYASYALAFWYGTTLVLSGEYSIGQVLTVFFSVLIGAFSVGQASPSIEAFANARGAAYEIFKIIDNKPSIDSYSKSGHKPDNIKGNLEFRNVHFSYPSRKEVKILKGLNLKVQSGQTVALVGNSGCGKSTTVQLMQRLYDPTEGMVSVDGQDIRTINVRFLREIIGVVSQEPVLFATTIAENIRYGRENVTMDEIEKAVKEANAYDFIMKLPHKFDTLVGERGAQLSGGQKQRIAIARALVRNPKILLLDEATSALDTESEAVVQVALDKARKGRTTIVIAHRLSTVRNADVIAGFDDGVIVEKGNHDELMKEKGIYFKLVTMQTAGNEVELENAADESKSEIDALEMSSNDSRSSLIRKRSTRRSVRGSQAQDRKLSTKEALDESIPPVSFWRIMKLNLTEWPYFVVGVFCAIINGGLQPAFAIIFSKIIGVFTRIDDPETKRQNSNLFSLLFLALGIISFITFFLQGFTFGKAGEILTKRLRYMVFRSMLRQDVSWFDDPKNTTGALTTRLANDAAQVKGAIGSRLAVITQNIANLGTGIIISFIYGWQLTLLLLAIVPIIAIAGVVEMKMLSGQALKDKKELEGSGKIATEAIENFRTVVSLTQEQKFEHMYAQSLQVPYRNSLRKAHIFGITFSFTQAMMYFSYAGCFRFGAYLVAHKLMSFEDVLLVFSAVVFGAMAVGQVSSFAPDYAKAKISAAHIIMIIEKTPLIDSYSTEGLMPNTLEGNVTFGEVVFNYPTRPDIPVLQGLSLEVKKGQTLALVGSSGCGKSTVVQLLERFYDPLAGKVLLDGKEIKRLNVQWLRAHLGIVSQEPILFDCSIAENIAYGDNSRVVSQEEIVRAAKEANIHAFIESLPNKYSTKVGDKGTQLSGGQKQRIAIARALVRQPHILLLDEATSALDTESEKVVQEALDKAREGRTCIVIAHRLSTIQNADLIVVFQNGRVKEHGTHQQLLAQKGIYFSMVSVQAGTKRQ

As to `FCOC(C(F)(F)F)C(F)(F)F`, the nuclear beta-catenin stimulation is -1.9% (inactive) in experiment [1] (at 10 µM) and -0.4% in experiment [1] (stimulation, at 2 µM). The insulin secretion stimulation in [2] is 5.1% (inactive). In [3], the viability decrease was -4.6% (inactive). Moreover, the tube area decrease in experiment [4] is 8.2% (inactive). Besides, the GLP1 secretion stimulation in experiment [5] is -1.9% (inactive). For the same compound, the inhibition of viability in [6] is -0.4% (inactive). Also, the viability decrease (inhibition) in experiment [7] is -3.5% (inactive); in experiment [8], 7.5% (inactive). The figures for the fold change in [9] (setting [15]) and in experiment [9] (setting [16]) were 0.911 (inactive) and 1.07, respectively. Besides, the figures for the cell count in [9] (setting [17]) and in experiment [9] (setting [18]) were 8640 and 9480, respectively. For the same compound, the remaining NAD in experiment [10] was 10 nM (inactive).
For the compound `CCC(C)(CN(C)C)OC(=O)c1ccccc1` (stereo not drawn), the survival in [11] was 26.8 (inactive). Further, in experiment [12], the parasite load remaining is 38.1% (inactive) and 188% (inactive). Further, the viability in [12] is 56.2% and 90.3%. Besides, the nuclear beta-catenin stimulation in experiment [1] (at 10 µM) was -2.1% (inactive); in experiment [1] (stimulation, at 2 µM), -1.6%. For the same compound, in experiment [2], the insulin secretion stimulation was 3% (inactive). Moreover, the viability decrease in [3] is -25.9% (inactive). The tube area decrease in [4] is -3.6% (inactive). The GLP1 secretion stimulation in [5] was -1.9% (inactive). Also, the inhibition of viability in [6] was -6.83% (inactive). Moreover, the viability decrease (inhibition) in experiment [7] was 7.2% (inactive); in experiment [8], -17.6% (inactive). For the same compound, the fold change was 0.964 (inactive) in [9] (setting [15]) and 0.9 in experiment [9] (setting [16]). In addition, the cell count worked out at 8680 in [9] (setting [17]) and 9000 in [9] (setting [18]). The z-score in experiment [13] (setting [19]) was 0.476 (inactive); in [13] (setting [20]) it was -0.277.
Regarding `O=C(O)CCc1nc2ccccc2[nH]1`, the nuclear beta-catenin stimulation is 2.8% (inactive) in experiment [1] (at 10 µM) and 2.5% in experiment [1] (stimulation, at 2 µM). Further, the insulin secretion stimulation in [2] is -1.6% (inactive). The viability decrease in [3] was 3.65% (inactive). Further, in experiment [4], the tube area decrease was -5.8% (inactive). The GLP1 secretion stimulation in experiment [5] is 3.5% (inactive). For the same compound, the inhibition of viability in [6] was -11.8% (inactive). Also, the viability decrease (inhibition) in [7] was 106% (active); in [8] it was 5.2% (inactive). In addition, the fold change in experiment [9] (setting [15]) is 0.93 (inactive); in experiment [9] (setting [16]) it was 1.12. For the same compound, the cell count is 8680 in experiment [9] (setting [17]) and 9340 in [9] (setting [18]). Moreover, the remaining NAD in experiment [10] is 10 nM (inactive).
Take `NC(=O)OCC(O)COc1ccc(Cl)cc1` (stereo not drawn): the fluorescence slope change in experiment [14] is 58.8% (active). Moreover, in experiment [11], the survival was 16.6 (inactive). Further, the parasite load remaining in [12] was 52.4% (inactive) and 99.4% (inactive). Also, the viability in experiment [12] was 46% and 92.9%. In addition, the nuclear beta-catenin stimulation in experiment [1] (at 10 µM) was -1.4% (inactive); in experiment [1] (stimulation, at 2 µM), -0.6%. Besides, the insulin secretion stimulation in experiment [2] was 1.2% (inactive). Further, in experiment [3], the viability decrease was 0.2% (inactive). In addition, the tube area decrease in [4] is -23.7% (inactive). The GLP1 secretion stimulation in [5] is -0.6% (inactive). Moreover, the inhibition of viability in experiment [6] was 8.4% (inactive). Also, the values for the viability decrease (inhibition) in experiment [7] and in experiment [8] were 4.1% (inactive) and 11.4% (inactive), respectively. For the same compound, the results for the fold change in [9] (setting [15]) and in experiment [9] (setting [16]) were 0.864 (inactive) and 2.23, respectively. Also, the cell count stood at 8110 in experiment [9] (setting [17]) and 9380 in [9] (setting [18]). For the same compound, the z-score is -0.968 (inactive) in experiment [13] (setting [19]) and -0.0882 in experiment [13] (setting [20]).
For the compound `CC[N+](C)(CC)CCOC(=O)C1c2ccccc2Oc2ccccc21`, in experiment [11], the survival was 18.2 (inactive). Further, the parasite load remaining in [12] is 64.6% (inactive). The compound further yielded a viability in experiment [12] of 67.1%. Further, the nuclear beta-catenin stimulation in experiment [1] (at 10 µM) is -0.9% (inactive); in [1] (stimulation, at 2 µM) it was 0.8%. In addition, the insulin secretion stimulation in experiment [2] was 2.6% (inactive). Moreover, the viability decrease in [3] was -10.2% (inactive). In addition, the tube area decrease in [4] was -0.8% (inactive). Moreover, in [5], the GLP1 secretion stimulation was -4.5% (inactive). Also, the inhibition of viability in experiment [6] is 6% (inactive). The viability decrease (inhibition) in experiment [7] was 1.5% (inactive); in [8], -6.1% (inactive). In addition, the fold change in [9] (setting [15]) is 0.995 (inactive); in experiment [9] (setting [16]), 0.614. The cell count in experiment [9] (setting [17]) amounted to 9340; in experiment [9] (setting [18]), 9380. Further, the results for the z-score in [13] (setting [19]) and in [13] (setting [20]) were 0.613 (inactive) and 0.177, respectively.
